The source made the active and inactive calls. Unless noted, how the calls were made is not given here.
Experiments:
[1] = anti-His antibody binders, primary screen, artefact control for SMM control protein annotation, biochemical, small-molecule microarray, 635 nm fluorescence (AID 1128); details: anti-His Alexa647 antibody binding, higher = more signal;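 further: score merges feature fluorescence with signal-to-noise for each printed compound spot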
[2] = system: Human papillomavirus type 1a E7 protein (residues 1-88); experiment: HPV1a E7 small-molecule binders, primary screen, biochemical, small-molecule microarray, residues 1-88, 635 nm (AID 1129); details: small-molecule microarray binding, fluorescence 635 nm; higher = more signal
[3] = target: Focal adhesion kinase 1 (Homo sapiens) (UniProt Q05397); experiment: small-molecule microarray binders of FAK, primary screen, biochemical, 635/667 nm fluorescence, BSA, DTT (AID 1130); details: PTK2 binding, 635 nm fluorescence, higher = more signal;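 further: composite of spot emission at 667 nm and signal to noise over triplicate slides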
Sequence of Focal adhesion kinase 1 (Homo sapiens) (Q05397 whole entry, looked up): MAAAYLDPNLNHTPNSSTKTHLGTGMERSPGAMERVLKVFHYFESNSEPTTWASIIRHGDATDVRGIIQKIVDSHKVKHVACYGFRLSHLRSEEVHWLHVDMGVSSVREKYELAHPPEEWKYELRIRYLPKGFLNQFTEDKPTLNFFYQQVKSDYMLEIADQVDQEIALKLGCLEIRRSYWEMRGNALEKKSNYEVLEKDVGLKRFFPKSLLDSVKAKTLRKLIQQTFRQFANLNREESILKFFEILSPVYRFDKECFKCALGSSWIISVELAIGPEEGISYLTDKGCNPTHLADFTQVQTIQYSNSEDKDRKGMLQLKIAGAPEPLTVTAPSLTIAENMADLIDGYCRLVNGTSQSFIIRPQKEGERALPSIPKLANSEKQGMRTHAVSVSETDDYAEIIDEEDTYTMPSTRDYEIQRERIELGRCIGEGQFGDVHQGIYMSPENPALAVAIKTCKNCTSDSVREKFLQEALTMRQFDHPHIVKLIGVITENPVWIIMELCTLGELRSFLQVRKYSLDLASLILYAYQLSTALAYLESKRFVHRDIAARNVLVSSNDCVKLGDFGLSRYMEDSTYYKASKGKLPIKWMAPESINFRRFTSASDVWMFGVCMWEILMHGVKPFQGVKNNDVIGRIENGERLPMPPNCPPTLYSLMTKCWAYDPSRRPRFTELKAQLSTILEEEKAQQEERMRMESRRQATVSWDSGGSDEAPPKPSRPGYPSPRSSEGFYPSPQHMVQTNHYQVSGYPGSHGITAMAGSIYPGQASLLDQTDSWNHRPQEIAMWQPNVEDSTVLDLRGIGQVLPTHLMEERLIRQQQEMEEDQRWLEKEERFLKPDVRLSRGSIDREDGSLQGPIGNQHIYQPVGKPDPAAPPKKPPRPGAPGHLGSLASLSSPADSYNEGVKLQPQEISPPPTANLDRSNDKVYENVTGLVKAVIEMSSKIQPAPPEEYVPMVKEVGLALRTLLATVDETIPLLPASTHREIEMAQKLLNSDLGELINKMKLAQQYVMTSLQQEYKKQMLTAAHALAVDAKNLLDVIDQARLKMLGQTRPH

[4] = system: Fibrinogen (Alexa647-labelled); experiment: fibrinogen binders on compound microarrays, profiling panel, artefact control for SMM control-protein annotation, biochemical, small-molecule microarray, 635/667 nm fluorescence (AID 1131); details: fibrinogen-A647 binding fluorescence, higher = more signal;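 further: z-score merges 667 nm fluorescence with per-spot signal-to-noise over triplicate slides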
[5] = target: Follistatin (Homo sapiens) (UniProt P19883); experiment: follistatin binders on small-molecule microarrays, primary screen, biochemical, small-molecule microarray, 635/667 nm fluorescence (AID 1132); details: FST binding, 635 nm fluorescence, higher = more signal
Sequence of Follistatin (Homo sapiens) (P19883 whole entry, looked up): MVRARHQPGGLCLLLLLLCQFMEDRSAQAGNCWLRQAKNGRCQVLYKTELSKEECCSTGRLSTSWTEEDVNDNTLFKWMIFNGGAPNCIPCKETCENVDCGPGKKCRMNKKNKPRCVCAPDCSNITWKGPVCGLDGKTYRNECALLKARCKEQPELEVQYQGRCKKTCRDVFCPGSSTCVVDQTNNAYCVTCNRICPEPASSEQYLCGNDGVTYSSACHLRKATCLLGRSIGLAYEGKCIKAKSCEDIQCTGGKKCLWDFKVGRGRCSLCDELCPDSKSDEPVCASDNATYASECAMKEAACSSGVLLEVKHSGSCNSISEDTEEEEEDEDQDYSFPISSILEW

[6] = target: Fibroblast growth factor 2 (Homo sapiens) (UniProt P09038); experiment: FGF2 binders on small-molecule microarrays, primary screen, biochemical, small-molecule microarray, 635/667 nm fluorescence (AID 1133); details: small-molecule microarray binding, FGF2, fluorescence 635/667; higher = more signal
Sequence of Fibroblast growth factor 2 (Homo sapiens) (P09038 whole entry, looked up): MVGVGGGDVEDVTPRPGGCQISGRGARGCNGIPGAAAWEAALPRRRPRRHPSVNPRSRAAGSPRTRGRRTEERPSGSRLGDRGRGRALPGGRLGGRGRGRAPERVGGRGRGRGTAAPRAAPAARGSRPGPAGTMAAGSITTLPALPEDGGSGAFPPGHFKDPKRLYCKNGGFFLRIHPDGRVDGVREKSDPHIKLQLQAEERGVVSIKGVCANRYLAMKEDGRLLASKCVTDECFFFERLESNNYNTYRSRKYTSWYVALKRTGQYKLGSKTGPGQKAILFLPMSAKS

[7] = mitochondrial membrane potential change in A549 cells, profiling panel, cell-based, JC-1 fluorescence, basal, 24 h, 100 nL (AID 1138); details: higher = more signal;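 further: A549 lung adenocarcinoma cells under basal conditions with no added stimulus; test concentration not given here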
Lefty1 = Lefty1 binders on small-molecule microarrays, primary screen, biochemical, small-molecule microarray, 635/667 nm fluorescence (AID 1139); details: small-molecule microarray binding, fluorescence 635/667; higher = more signal
[8] = system: wheat germ agglutinin (Triticum aestivum), Alexa647-labelled; experiment: wheat germ agglutinin binders on compound microarrays, profiling panel, artefact control for SMM control-protein annotation, biochemical, small-molecule microarray, 635/667 nm fluorescence (AID 1140); details: WGA-A647 binding, 635 nm fluorescence, higher = more signal;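 further: score merges 667 nm feature emission with signal to noise over triplicate slides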
[9] = target: Luciferin 4-monooxygenase (Photinus pyralis) (UniProt P08659); experiment: firefly luciferase enzyme inhibitors, primary screen, biochemical, luminescence, purified enzyme, 2006 set (AID 1141); details: SteadyGlo luminescence, 30 min, higher = more signal, called active from +8 up or from −8 down;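 further: cell-free assay with purified firefly luciferase at 100 ng per well in PBS; test concentration not given here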
Sequence of Luciferin 4-monooxygenase (Photinus pyralis) (P08659 whole entry, looked up): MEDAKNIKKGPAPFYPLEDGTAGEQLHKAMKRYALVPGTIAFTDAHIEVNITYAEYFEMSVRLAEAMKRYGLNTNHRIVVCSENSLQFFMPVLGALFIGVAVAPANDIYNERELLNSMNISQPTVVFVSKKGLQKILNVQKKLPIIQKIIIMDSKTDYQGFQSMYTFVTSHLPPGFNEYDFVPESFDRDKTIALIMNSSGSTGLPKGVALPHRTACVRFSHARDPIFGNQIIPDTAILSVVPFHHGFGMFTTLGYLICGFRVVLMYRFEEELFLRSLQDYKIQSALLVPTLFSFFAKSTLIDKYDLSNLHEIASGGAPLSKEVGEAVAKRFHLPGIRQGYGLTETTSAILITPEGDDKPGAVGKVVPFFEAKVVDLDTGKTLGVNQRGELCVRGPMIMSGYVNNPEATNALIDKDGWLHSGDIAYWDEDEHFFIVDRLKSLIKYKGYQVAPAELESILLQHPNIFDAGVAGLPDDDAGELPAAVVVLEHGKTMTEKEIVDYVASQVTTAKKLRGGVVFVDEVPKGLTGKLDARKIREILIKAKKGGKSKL

[10] = system: Wnt5a (protein binding on small-molecule microarray); experiment: Wnt5a binders on small-molecule microarray, primary screen, biophysical, 635/667 nm fluorescence (AID 1142); details: 635 nm fluorescence, higher = more signal;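 further: fluorescence read at 667 nm with signal to noise per printed feature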
[11] = cell viability in Huh7 cells, primary screen, cytotoxicity control for HCV replication inhibitor project, CellTiter-Glo luminescence, basal, 48 h (AID 1143); details: Huh7 HCV replicon, higher = more signal, called active from +8 up or from −8 down;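 further: Huh7 hepatoma cells carrying a hepatitis C replication reporter with no stimulus; test concentration not given here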
[12] = P. aeruginosa biofilm formation inhibitors, primary screen, PAO1 strain, BacTiter-Glo luminescence, LB-PBS (AID 1144); details: 12 h, higher = more signal
[13] = CREB reporter modulators without forskolin, primary screen, cell-based, PC12, CRE-LacZ reporter, unstimulated (AID 1145); details: no forskolin, luminescence, 4.5 h, higher = more signal, called active from +8 up or from −8 down
[14] = CREB reporter modulators under forskolin, primary screen, cell-based, PC12, CRE-LacZ reporter, forskolin-stimulated (AID 1146); details: luminescence, 4.5 h, higher = more signal, called active from +8 up or from −8 down;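 further: PC12 cells with 6xCRE LacZ reporter stimulated by forskolin 10 µM; beta-galactosidase reporter signal reflecting CREB driven transcription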
[15] = target: Streptavidin (Streptomyces avidinii) (UniProt P22629); experiment: streptavidin binders on small-molecule microarray, primary screen, artefact control for SMM compound annotation, biophysical, 635/667 nm fluorescence (AID 1147); details: streptavidin binding, higher = more signal;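 further: signal reflects streptavidin binding to arrayed compounds as a control protein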
Sequence of Streptavidin (Streptomyces avidinii) (P22629 whole entry, looked up): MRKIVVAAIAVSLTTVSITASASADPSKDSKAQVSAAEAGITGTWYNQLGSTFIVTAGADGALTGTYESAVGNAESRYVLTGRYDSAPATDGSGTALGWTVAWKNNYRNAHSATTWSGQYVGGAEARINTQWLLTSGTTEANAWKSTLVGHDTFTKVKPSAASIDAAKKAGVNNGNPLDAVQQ

[16] = small-molecule binders of probe aInhba, primary screen, biochemical, small-molecule microarray, 635/667 nm fluorescence (AID 1148); details: higher = more signal;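 further: score merges 667nm spot fluorescence with signal-to-noise for antibody binding to printed compounds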
Torsin-1A (Homo sapiens) [17] = target: Torsin-1A (Homo sapiens) (UniProt O14656); experiment: torsin A binders from cell lysate, primary screen, small-molecule microarray, wild-type, 635/667 nm (AID 1149); details: COS7 hTOR1A-WT lysate, 635 nm fluorescence, higher = more signal
Sequence of Torsin-1A (Homo sapiens) (O14656 whole entry, looked up): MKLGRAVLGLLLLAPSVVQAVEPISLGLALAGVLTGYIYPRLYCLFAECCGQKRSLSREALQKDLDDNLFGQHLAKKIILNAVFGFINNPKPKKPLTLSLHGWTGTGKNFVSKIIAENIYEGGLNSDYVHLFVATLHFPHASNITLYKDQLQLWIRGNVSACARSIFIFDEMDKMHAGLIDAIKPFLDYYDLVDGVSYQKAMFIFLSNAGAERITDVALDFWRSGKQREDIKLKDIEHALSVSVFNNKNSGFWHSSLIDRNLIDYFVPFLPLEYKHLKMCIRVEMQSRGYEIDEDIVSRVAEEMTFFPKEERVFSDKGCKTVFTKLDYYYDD

Torsin-1A (Homo sapiens) [18] = target: Torsin-1A (Homo sapiens) (UniProt O14656); experiment: small-molecule binders of mutant TOR1A in lysate, primary screen, cell lysate, small-molecule microarray, COS7 lysate, 635/667 nm fluorescence (AID 1150); details: COS7 hTOR1A mutant lysate, 635 nm fluorescence, higher = more signal;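 further: score pools 667 nm emission and signal to noise measuring lysate protein binding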
[19] = system: Sonic hedgehog protein (Shh); experiment: small-molecule binders of Shh protein, primary screen, biochemical, small-molecule microarray, 635/667 nm fluorescence (AID 1151); details: small-molecule microarray binding, 635 nm fluorescence; higher = more signal;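 further: Shh protein binding to compounds spotted on small-molecule microarray slides; score combines spot fluorescence intensity with signal-to-noise across triplicate slides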

| SMILES | composite z-score [1] | composite z-score [2] | composite z-score [3] | composite z-score [4] | composite z-score [5] | composite z-score [6] | z-score [7] | composite z-score (Lefty1) | composite z-score [8] | z-score [9] | composite z-score [10] | z-score [11] | z-score [12] | z-score [13] | z-score [14] | composite z-score [15] | composite z-score [16] | composite z-score (Torsin-1A (Homo sapiens) [17]) | composite z-score (Torsin-1A (Homo sapiens) [18]) | composite z-score [19] |
| --- | --- | --- | --- | --- | --- | --- | --- | --- | --- | --- | --- | --- | --- | --- | --- | --- | --- | --- | --- | --- |
| COCCOC(=O)N1C(=O)[C@@]2(c3cc(C#CCNC(N)=O)ccc31)[C@H](C(=O)N1CCc3cc(OC)c(OC)cc3C1)[C@H]1C(=O)O[C@H](c3ccccc3)[C@H](c3ccccc3)N1[C@@H]2c1ccccc1OCCO | 1.16 | 0.778 | 0.378 | 0.757 | 1.2 | 1.48 | -1.12 | 0.716 | 0.524 | -0.709 (inactive) | 0.358 | -2.32 (inactive) | -0.772 (inactive) | 0.0776 (inactive) | -0.979 (inactive) | 0.639 | 0.0301 | 0.969 | 0.498 | 1.81 |
| COCCOC(=O)N1C(=O)[C@@]2(c3cc(C#CCCO)ccc31)[C@H](C(=O)Nc1nc3ccccc3s1)[C@H]1C(=O)O[C@H](c3ccccc3)[C@H](c3ccccc3)N1[C@@H]2c1ccccc1OCCO | 1.87 | 1.2 | 0.764 | 0.866 | 1.12 | 0.69 | -2.25 | 0.573 | 0.902 | -0.551 (inactive) | 0.585 | -1.41 (inactive) | 0.235 (inactive) | -0.0526 (inactive) | 0.595 (inactive) | 0.968 | 0.949 | 0.759 | 1.12 | 0.881 |
| C=C(C)[C@@H]1CC=C(C(O)C2C=CC3C(=O)N(c4ccccc4)C(=O)C3N2Nc2ccccc2F)CC1 (stereo not given in full) | 0.282 | 1.27 | 1.12 | 0.987 | 1.11 | 0.0538 | -0.568 | 0.531 | 1.27 | -0.809 (inactive) | 0.29 | 0.581 (inactive) | -0.887 (inactive) | 0.24 (inactive) | 0.493 (inactive) | 1.31 | 0.153 | 0.0552 | 0.77 | 0.27 |
| C=CCC(OC(C)=O)[C@@H]1[C@@H](N(Cc2cccc3ccccc23)C(=O)Cc2ccc(OC)cc2)c2cc(OCCCO)ccc2N1C(=O)c1ccc2ccccc2n1 (stereo not given in full) | -0.115 | -0.0569 | 0.833 | 0.733 | 0.822 | 0.0677 | 0.343 | -0.0766 | 0.174 | 0.565 (inactive) | 0.216 | -2.08 (inactive) | -0.253 (inactive) | -0.374 (inactive) | 1.3 (inactive) | 1.05 | 0.0569 | -0.512 | 0.0537 | 0.524 |

Reference: PubChem BioAssay
